# Test results as given in ChEMBL document CHEMBL4513216, “Probing the Open Global Health Chemical Diversity Library for Multistage-Active Starting Points for Next-Generation Antimalarials” (ACS Infect Dis, 2020).
# Out of some 69,000 compounds screened, about 8,600 (12%) showed an effect of 50% or more. The entries come from a sample that favours strong results as a whole.
# Test system: Plasmodium berghei
# Test: Screen against P. berghei liver stage (PbLuc), transformed with Luciferase, at 10uM
# Format: functional, HepG2
# Conditions: tested at 10 uM
row,Structure (SMILES),INHIBITION [%]
1,CCOCC1CN(C(=O)c2cnoc2C)Cc2cnn(C)c21 (stereo not given),-11.2
2,CCN(CC)S(=O)(=O)c1cnccc1N1CCN(C(C)C)CC1,-26.8
3,CN(C(=O)c1cc(F)ccc1F)[C@@H]1CC[C@@H](O)[C@@H]1O,2.55
4,O=C(c1ccc(F)cc1)N1CC[C@H]2[C@H]1CCN2CC1CCOCC1,64.9
5,Cc1ccc(NC2CCN(C(=O)c3cccnc3N(C)C)CC2)nn1,21.6
6,Cn1c(CN2CCOC(CNc3cccnn3)C2)nnc1C1CC1 (stereo not given),-16
7,Cc1n[nH]c(C)c1CCc1n[nH]c(=O)n1Cc1cccs1,-54.9
8,Clc1ccccc1Cn1cc(CNC2CCc3ncnn3C2)cn1 (stereo not given),-12.1
9,CN(CCn1ccc2ccccc21)C(=O)CS(C)(=O)=O,34.1
10,CC(NCc1ccc(OCc2nccn2C)cc1)c1cccnc1 (stereo not given),-63.6
11,CC(C)c1noc(-c2ccnc(-n3cnc(C(=O)O)c3)c2)n1,-8.35
12,Cc1ccc(OC(C)CNC(=O)c2c[nH]nn2)cc1 (stereo not given),0.0944
13,O=C(O)c1cccnc1CN1CCCCC1CCc1cccc(O)c1 (stereo not given),41.2
14,CS(=O)(=O)c1ccc2c(c1)N(C(=O)Cc1cccc(F)c1)CCC2,30.9
15,CC(C)c1nnc(NC(=O)Cc2csc(-c3nnc[nH]3)n2)s1,76.7
16,CN1CCOC[C@H]1c1nc(C(C)(C)C)c[nH]1,50.2
17,Cc1cccc(CN2C(=O)C[C@H]3[C@@H]2CCN3CC2CC2)n1,-14.3
18,Cc1cc(=O)n2ncnc2n1CC(O)c1cc(Cl)ccc1Cl (stereo not given),29.8
19,O=C(C1CN(CC2CCOCC2)CC12CCOCC2)N1CCOCC1 (stereo not given),23.3
20,CCC[C@H]1CN(c2nc(CO)cs2)C[C@@H]1NC(=O)C1(COC)CC1,69.7
21,CC(c1nc(-c2ccccc2)no1)N1CC(n2cccn2)C1 (stereo not given),-66.5
22,O=C(NCc1cccnc1)c1ccc2nccn2c1,32.5

row,Structure (SMILES),INHIBITION [%]
1,CC(C)c1ccc(CC2(C)Cc3cc(CC(=O)O)ccc3O2)cc1 (stereo not given),20.85
2,CCOc1cc([C@@H]2N[C@H](c3nccs3)Cc3ccsc32)ccc1OC,25.05
3,Cc1c(S(=O)(=O)N(CCc2ccccc2)Cc2ccn(C)n2)cnn1C,41.9
4,CC(Cn1cncc1-c1cnn(C2CCCCC2)c1)N1CCCCC1 (stereo not given),-1.9
5,Cc1nc(-c2cccc(C(=O)O)c2)c[nH]1,-34.8
6,Cc1nc(-c2nnc[nH]2)sc1C(=O)N1CCCC(C(F)(F)F)C1 (stereo not given),7.25
7,Cc1cnc(N2CCOC3(CCCN(C)C3)C2)nc1 (stereo not given),52.3
8,Cn1c(C2CCCN2C(=O)CN2CCCC2=O)nc2ccccc21 (stereo not given),24.7
9,O=C(C[C@@H]1COC[C@H]2CN(CC3CC3)C[C@@H]12)N1CCCCO1,16.9
10,CCOCc1cnc2n1CCN(C(=O)c1ccoc1C)C2C (stereo not given),48.4
11,CS(=O)(=O)N1CCC2(CC1)COC(COc1ccccn1)C2 (stereo not given),-27.9
12,O=C(CC1CC1)N[C@@H]1CN(C(=O)c2ccsc2)C[C@@H]2CCCO[C@@H]21,63.8
13,c1ccc(OC[C@@H]2CCC[C@@]23CNCCO3)nc1,31.3
14,COCCN1CCC2(CC1)CN(C(C)=O)c1ccc(C)cc12,-33
15,c1ccc2c(CC3CN(Cc4nccs4)CCO3)cccc2c1 (stereo not given),53.3
16,COc1ccc(CN(Cc2cncn2C)CC2CCCO2)cc1 (stereo not given),35.2
17,Cc1cc(C(=O)N2CCc3ncnc(-c4cnn(C)c4)c3CC2)no1,0.618
18,Cc1cc(NCCCOC(C)C)c2nncn2n1,13.4
19,Cc1ncc(CN(C)Cn2nc(-c3ccccc3)oc2=O)s1,3.41
20,CCOC(=O)N(C)C1CCN(Cc2cnc3ccccn23)CC1,8.12
21,CC(C)c1n[nH]c(C2CN(C(=O)Cn3ccccc3=O)CCO2)n1 (stereo not given),62.1
22,c1ccc(CN2CCN(Cc3cscn3)CC2)cc1,19.4

row,Structure (SMILES),INHIBITION [%]
1,Cc1cccc(C)c1OC1CCN(Cc2ccn(C)c(=O)c2)CC1,58
2,Cc1nn(-c2ccccc2)cc1C(=O)N1CCCN2CCCC2C1 (stereo not given),51.3
3,CCc1nc2n(n1)CC(NCc1noc(-c3ccc(C)cc3)n1)CC2 (stereo not given),31.9
4,COc1ccccc1C(C)Nc1ncc(C(N)=O)cc1Cl (stereo not given),-7.25
5,CNc1nc2cn(CCc3ccc(F)cc3)c(=O)c-2c[nH]1,45.8
6,Cc1cccc(NC(=O)C2CSCN2C(=O)c2cnccn2)c1C (stereo not given),33.35
7,Cc1cnn(CCNCc2nnc(-c3ccc(F)cc3)o2)c1,-35.7
8,CC(CNC1CCN(c2ccccn2)CC1)Oc1ccc(F)cc1 (stereo not given),65.4
9,COCC(=O)Nc1ccnn1-c1ccc(Cl)cc1,64.3
10,CCOC(=O)c1ccc(S(=O)(=O)NCC(CC)N2CCCC2)cc1 (stereo not given),-9.2
11,CC(=O)N1CC(=O)N(c2ccccc2)CC12CCN(Cc1cccs1)C2 (stereo not given),6.38
12,CN(C)C(=O)Cc1ccc(NC(=O)c2cn(C)nn2)cc1,20
13,Cc1ccc(NC(=O)Nc2c[nH]c(=O)[nH]c2=O)c(Cl)c1,3.77
14,CCN(CC)c1ccc(CNC(=O)c2cccc(C)n2)cn1,16.2
15,Cc1n[nH]c(C2CN(C(=O)CCCn3cccn3)CCO2)n1 (stereo not given),-22.1
16,Cc1nn(C)c2c(N3CCSCC3)nc(C3CC3)nc12,22.6
17,CC(=O)N1CCCN(C(C(=O)O)c2ccc(C)cc2C)CC1 (stereo not given),41.3
18,Cc1nc(N2CCN(C(=O)c3ccco3)CC2)c2c(n1)c(C)nn2C,7.66
19,N#Cc1c(Cl)nsc1NCc1cccnc1OC1CCCC1,85.9
20,CNC(=O)CN1CCC2(CCCN(CC3CCOC3)C2)CC1 (stereo not given),8.6
21,CCc1noc(C(C)N2CCN(c3ccc(C#N)cn3)CC2)n1 (stereo not given),-25.3
